Bioassay records: PubChem BioAssay, National Center for Advancing Translational Sciences (NCATS)
An excerpt weighted towards active compounds, which were near 19% of everything screened.
TGFb inhibitor: qHTS for Inhibitors of TGF-b | HepG2 CAGA-GFP TGF-b/SMAD3 reporter, GFP fluorescence, 18 h; TGF-beta stimulated, 500 pg/mL final | Potency, µM (doses to about 46.1 µM), actives largely listed as inhibitors | hit rate 1.2% among 410,000 | AID 588855, 2011; also: nearly all actives have a fitted effect of over 65% in size
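HEPG2 CAGA-GFP reporter cells (1000/well, DMEM with 1% FBS) received compounds, then recombinant TGF-beta at 500 pg/mL final for 18 hours at 37 degrees C. Per-cell GFP summed per well was normalised to unstimulated and stimulated DMSO controls before curve fitting.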
DT40 TDP1 no CPT: qHTS for Inhibitors of human tyrosyl-DNA phosphodiesterase 1 (TDP1): qHTS in cells in absence of CPT | Potency, µM (doses to about 46.2 µM), usual class: inhibitors | hit rate 15% among 420,000 | DT40 Tdp1-/- hTDP1 cells, no CPT, ATP luminescence, 48 h; also: nearly all actives have a fitted effect of over 55% in size
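Chicken DT40 Tdp1-/- cells complemented with human TDP1, screened without camptothecin (DMSO vehicle only), 400 cells/well. Compounds pin-transferred, cells incubated at 37 °C for at least 48 hr. Growth read as ATP-dependent luminescence (CellTiter-Glo, 30 min at RT).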
DT40 TDP1 CPT: qHTS for Inhibitors of human tyrosyl-DNA phosphodiesterase 1 (TDP1): qHTS in cells in presence of CPT. Potency, µM (series often up to 46.2 µM), hits mostly inhibitors. hit rate 12% among 420,000. chicken DT40 Tdp1-/-;hTDP1 cells + 20 nM CPT, ATP luminescence, 48 h; also: nearly all actives have a fitted effect of over 55% in size
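Chicken DT40 Tdp1-/- cells stably complemented with human TDP1 were seeded at 400 cells/well in medium containing 20 nM camptothecin, exposed to pin-transferred compounds, and grown at 37 °C for at least 48 hr. Viability was read as ATP luminescence.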
HepG2 tox: qHTS for Inhibitors of TGF-b: Cytotox Counterscreen; Potency, µM (top dose mostly 46.1 µM), hits mostly cytotoxic; AID 588856, 2011; HepG2 CAGA-GFP viability, ATP luminescence, 18 h; hit rate 0.76% among 410,000
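CellTiter-Glo luminescence gave cytotoxicity after 18 hours at 37 degrees C. The cells were HepG2 CAGA-GFP in 1% FBS DMEM, stimulated with 500 pg/mL TGF-beta after compound addition. %Activity was normalised to no-cell wells (complete cell-killing) and DMSO (no toxicity), and curves were fitted and classified.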
S-ASM inh: Inhibitors of Secretory Acid Sphingomyelinase (S-ASM): qHTS; placental ASM, HMU-PC fluorogenic substrate, 60 min; Potency, µM (highest dose often 57.5 µM), hits mostly inhibitors; hit rate 0.006% among 340,000; AID 504937, 2011
Target sequence (P17405 47-631 limits assumed): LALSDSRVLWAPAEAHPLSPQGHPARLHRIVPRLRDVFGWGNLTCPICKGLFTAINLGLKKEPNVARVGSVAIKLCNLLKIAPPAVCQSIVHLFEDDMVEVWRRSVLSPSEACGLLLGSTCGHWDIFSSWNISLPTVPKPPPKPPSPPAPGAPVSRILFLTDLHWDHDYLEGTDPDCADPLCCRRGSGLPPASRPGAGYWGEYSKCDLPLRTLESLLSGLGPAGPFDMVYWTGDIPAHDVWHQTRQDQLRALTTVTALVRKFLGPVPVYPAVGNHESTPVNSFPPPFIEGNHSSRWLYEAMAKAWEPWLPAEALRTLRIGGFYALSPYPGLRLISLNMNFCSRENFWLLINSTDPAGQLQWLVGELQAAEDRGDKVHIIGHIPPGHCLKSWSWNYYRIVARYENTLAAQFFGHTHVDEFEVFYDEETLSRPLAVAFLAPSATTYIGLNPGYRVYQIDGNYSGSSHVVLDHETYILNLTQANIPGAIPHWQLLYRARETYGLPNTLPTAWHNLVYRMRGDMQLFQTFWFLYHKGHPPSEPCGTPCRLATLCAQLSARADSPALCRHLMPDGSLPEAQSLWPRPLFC
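Fluorogenic HMU-PC substrate (9 uM final) is turned over by placental ASM in 60 min at 37 C after a 10 min compound preincubation. Reaction ended by alkaline stop (pH 10), with fluorescence read at 386/447 nm.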
IL1B secr inh: qHTS for Inhibitors of Inflammasome Signaling: IL-1-beta AlphaLISA Primary Screen | hit rate 4.7% among 360,000 | activity change, % at 57.5 µM | THP-1 LPS/ATP IL-1B secretion, AlphaLISA, 16 h; hits give low values; in the data active = activity change below about -50%; inconclusive = mostly about -30% to -49%
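THP-1 cells pretreated 1 hr with compounds (up to 57.5 uM final), then stimulated with LPS (250 ng/mL final) plus ATP (1.25 mM final); secreted IL-1B measured by AlphaLISA after 16 hr, decreased signal indicating inhibition.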
A number is an active result; - = inactive; ? = inconclusive; . = no result given. Unless noted, calls follow the shape of the dose curve; as a rule, active = well fitted curve in the direction sought with a large enough effect; inconclusive = small, poorly fitted or top-dose-only effect, or another doubt; inactive = no such curve, though single readings can be large; an effect the other way counts as inactive or inconclusive.

SMILES	TGFb inhibitor	DT40 TDP1 no CPT	DT40 TDP1 CPT	HepG2 tox	S-ASM inh	IL1B secr inh
Nc1ccc(-c2cc(NC=O)c3ncc(-c4cccc(C(F)(F)F)c4)n3c2)cn1	?	10µM	16µM	-	.	-
O=C(Nc1ccccc1)c1cc(S(=O)(=O)NCc2ccncc2)ccc1Cl	-	8.2µM	9.2µM	-	-	-
N#Cc1ccccc1OCCCN1CCC(Cc2ccccc2)CC1	-	16µM	?	-	-	?
O=C(NCCc1ccc(Cl)cc1)c1c2c(nc3ccccc13)C(=O)N(C1CCCCC1)C2	-	15µM	15µM	-	.	.
CCc1ccc(-c2cc(C)no2)cc1S(=O)(=O)N1CCN(c2ccccc2)CC1	-	?	16.4µM	-	-	-
CCn1cc2nc(SCc3cccc(C)c3)n(CCc3ccccc3)c(=O)c2n1	?	?	23µM	-	.	.
O=C(N/N=C/c1ccccc1OC(=O)c1ccc2c(c1)OCO2)c1ccccc1	?	4.1µM	4.1µM	-	-	-
CCOc1ccc(CNC(=O)C2Cc3cc(S(=O)(=O)N4CCCCCC4)ccc3N2C(C)=O)cc1 (stereo unspecified)	-	?	?	-	.	.
Cc1cc(C2(O)C(=O)Nc3ccccc32)ccc1F (stereo unspecified)	-	-	-	-	-	-
c1ccc2[nH]c(CCCCCc3nc4ccccc4[nH]3)nc2c1	-	?	?	-	.	-
CSc1ccc(Cl)c(C(=O)N2CCN(c3ncccn3)CC2)c1	-	-	-	-	-	-
Cc1ccc(-n2c(C)cc(C(=O)CN3CCOCC3)c2C)cc1	-	-	-	-	-	-
O=C(CC1N=C2c3ccccc3N=C(SCc3ccc(F)cc3)N2C1=O)NC1CCCCC1 (stereo unspecified)	?	16µM	?	-	.	.
O=C(CCC(=O)N1CCOc2ccccc21)N1CCN(c2ccccc2)CC1	-	?	?	-	-	-
CCOc1ccc(N(CC(=O)NCCc2ccc(Cl)cc2)S(=O)(=O)c2c(C)[nH]c(=O)[nH]c2=O)cc1	-	-	-	-	-	-
COc1ccc(Cl)cc1S(=O)(=O)NC(C)C(=O)NCc1cccnc1 (stereo unspecified)	-	-	-	-	-	-
Cc1ccc(CCNC(=O)c2ccc(CSCc3ccccc3C)o2)cc1	?	16µM	?	-	.	.
Cc1ccc(CN=C(Nc2ccccc2)NC2CCCCC2)cc1	-	20.6µM	20.6µM	-	-	-87.1
Cc1ccc(NC(=S)Nc2ccc(OC(F)F)c(Cl)c2)cc1F	?	?	?	-	-	-95
Cc1cc(NS(=O)(=O)c2ccc(NC(=O)/C=C/c3ccccc3)cc2)nc(C)n1	-	-	-	-	-	-
COc1ccc(CCC(=O)OCc2csc(CC(=O)Nc3ccc(C)cc3)n2)cc1OC	-	?	-	-	-	-
CC(CNC(=O)CCc1nnc2ccc(N3CCC4(CC3)OCCO4)nn12)c1ccccc1 (stereo unspecified)	-	-	-	-	-	-
CCc1nc2ccc(C)cc2c(C(=O)Oc2cccc3cccnc23)c1C	-	23.1µM	?	-	-	-
CCCCCCCC(=O)C(C)C(=O)N(C)[C@H](Cc1ccc(OC)cc1)C(=O)N(C)[C@H](C(N)=O)C(C)C (stereo partly specified)	?	23µM	?	-	-	-
Cc1c(C(=O)NCCCN2CCOCC2)oc2c1C1(CCC2)SCCS1	-	23µM	12µM	-	-	-
SMILES	TGFb inhibitor	DT40 TDP1 no CPT	DT40 TDP1 CPT	HepG2 tox	S-ASM inh	IL1B secr inh
COc1ccc2nc(N3CCCCC3)c(/C=C3\SC(=S)NC3=O)cc2c1	-	?	?	-	-	-
O=C(O)c1ccc(CN2C[C@@H](CO)O[C@@H](n3cnc4c(N5CCOCC5)ncnc43)C2)cc1	-	-	-	-	.	-
CN(CC1COc2ccccc2O1)C(=O)Cn1cc(C(F)(F)F)ccc1=O (stereo unspecified)	-	-	-	-	-	-
Cc1ccc(C(=O)COC(=O)c2cccc(NC(=O)c3ccc(Cl)cc3Cl)c2)cc1	?	?	?	-	.	.
COc1ccc(CCC2CCNCC2)cc1	-	18.4µM	?	-	-	-
COc1cc(COC(=O)c2cnc(C)cn2)c(OC)cc1Br	-	-	-	-	-	-
CN1CCC(N(C)C(=O)/C(C#N)=C/c2ccccc2)CC1	-	-	-	-	-	-
COc1cc(OC)c(/C=C/c2cc[n+](C)c3ccccc23)c(OC)c1	?	0.45µM	0.5µM	-	.	.
COCCNC(=O)c1ccc(CS(=O)(=O)c2ccccc2)o1	-	16µM	18µM	-	-	-
N#Cc1cc2c(OCC(O)CN3CCN(C(c4ccccc4)c4ccccc4)CC3)cccc2[nH]1 (stereo unspecified)	.	5.6µM	8.9µM	.	.	.
Cc1ccc(C(=O)/C=C/c2ccc(-c3ccc(C)cc3)o2)cc1	-	5.2µM	5.2µM	-	-	-
Cc1ccc(C)c(N2CCN(C(=O)C(Cc3ccccc3)n3cccc3)CC2)c1 (stereo unspecified)	?	23.1µM	23.1µM	-	-	-
O=C(Nc1nnc(C2CC2)o1)c1ccc(S(=O)(=O)N2CCc3ccccc3C2)cc1	-	?	-	-	-	-
CC(=O)N1CCCc2cc(S(=O)(=O)N(C)CC(=O)Nc3ccc(C(C)C)cc3)ccc21	-	23.1µM	18.4µM	-	.	.
CCOC(=O)c1[nH]c(C)c(C(=O)Nc2ccccc2F)c1C	?	2.6µM	2.3µM	-	-	-
CNC(=O)C1CCC(Cn2c(=O)c3sccc3n(CC(=O)Nc3cc(C)cc(C)c3)c2=O)CC1 (stereo unspecified)	-	10.3µM	?	-	.	.
CCCCCCCCCCCCCCCC(=O)Nc1ccn(C2OC(CO)C(O)C2O)c(=O)n1 (stereo unspecified)	-	0.731µM	0.651µM	-	-	-
